According to PubChem BioAssay (Tox21):
“And” between values parts separate entries of the source, which are not always exact repeats. Identical values can stand only once. Records with an inconclusive call do not appear. A call without a number means that no potency is given here. The source made the active and inactive calls. Calls follow the shape of the dose curve; as a rule, active = well fitted cell-killing curve with a large enough effect in the repeat runs; inconclusive = weak or mixed curves, or effect the other way; inactive = flat fitted curve, though single readings scatter.

How the values were obtained:
[1] = cAMP Responsive Elements (CRE) small molecule antagonists, cell-based qHTS assay: qHTS cell viability counter screen (AID 2060913); conditions: CRE-bla HEK293T viability, CellTiter-Glo luminescence, 5 h; series mostly up to 92.4 µM; also: nearly all actives have a fitted effect of over 40% in size
Outline: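 HEK293T CRE-bla, 2,000 cells/well, 18 h preincubation; cpd in DMSO + NKH477 0.25 uM final, 3 h 37 C/5% CO2; LiveBLAzer 2 h RT, then CellTiter-Glo 30 min RT, luminescence.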

[2] = cAMP Responsive Elements (CRE) small molecule agonists, cell-based qHTS assay: qHTS cell viability counter screen (AID 2060914); conditions: CRE-bla HEK293T viability, CellTiter-Glo luminescence, 5 h; series mostly up to 92.4 µM; also: nearly all actives have a fitted effect of over 50% in size
Outline: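 Cytotoxicity was measured as ATP luminescence (CellTiter-Glo, 30 min at room temperature) in the same wells as the CRE-bla FRET read-out. HEK293T CRE-bla cells had 3 h compound exposure at 37C/5% CO2.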
Potency is read from the fitted curve at half-maximal effect.

| SMILES | Potency [1] | Potency [2] |
| --- | --- | --- |
| Cc1cccc(C)c1NC(=O)CN1CCCC1=O | inactive | inactive |
| Cc1ccc(C(=O)Cl)cc1 | inactive | inactive |
| CCCCN(N=O)C(=N)N[N+](=O)[O-] | inactive | inactive |
| Nc1ccccc1-c1ccccc1 | inactive | inactive |
| Nc1ccc(Cl)c(Cl)c1 | inactive | inactive |
| O=C(Nc1ccccc1)N(Cc1ccc(Cl)cc1)C1CCCC1 | inactive | inactive |
| CCC(=O)OC1(c2ccccc2)CCN(C)CC1 | inactive | inactive |
| COc1ccc(C(=O)N2CCCC2=O)cc1 | inactive | inactive |
| CC(C)(C#N)N=NC(C)(C)C#N | inactive | inactive |
| CN1C[C@@H](NS(=O)(=O)N(C)C)C[C@@H]2c3cccc4c3c(cn4C)C[C@H]21 | inactive | inactive |
| COC(=O)C(Br)CBr (stereo not given) | inactive | inactive |
| COP(=O)(OC)SCn1c(=O)oc2cc(Cl)cnc21 | inactive | inactive |
| Cl/C=C\C[N+]12CN3CN(CN(C3)C1)C2 | inactive | inactive |
| COc1ccc(N)cc1 | inactive | inactive |
| CC(C)=CC1C(C(=O)OC(C#N)c2cccc(Oc3ccccc3)c2)C1(C)C (stereo not given) | inactive | inactive |
| CCC[CH2][Sn]([Cl])([Cl])[CH2]CCC | 17.4 µM (active) and 18 µM (active) | 31 µM (active) and 30.6 µM (active) |
| N#CN=C(N)N | inactive | inactive |
| Fc1ccc(Oc2ccnc3cc(Cl)cc(Cl)c23)cc1 | inactive | inactive |
| Cn1cc(C2=C(c3cn(C4CCN(Cc5ccccn5)CC4)c4ccccc34)C(=O)NC2=O)c2ccccc21 | inactive | inactive |
| ClCCBr | inactive | inactive |
| O=c1[nH]c2ccccc2n1C1CCN(CCCC(c2ccc(F)cc2)c2ccc(F)cc2)CC1 | inactive | inactive |
| CN(C1CCCCC1)C1CCCCC1 | inactive | inactive |
| O=[N+]([O-])c1ccccc1O | inactive | inactive |
| COC(=O)c1ccc(CBr)cc1 | inactive | inactive |

| SMILES | Potency [1] | Potency [2] |
| --- | --- | --- |
| CCCCCCCCCBr | inactive | inactive |
| CN(C)C(=S)S | inactive | inactive |
| Oc1ccc(C(=C(Cl)Cl)c2ccc(O)cc2)cc1 | inactive | inactive |
| ClC1=C(Cl)[C@]2(Cl)[C@@H]3[C@@H](Cl)[C@H](Cl)C[C@@H]3[C@@]1(Cl)C2(Cl)Cl | inactive | inactive |
| CCCC[P+](CC)(CCCC)CCCC (tested in a mixture with another compound) | inactive | inactive |
| C=CCOC(=O)c1ccccc1N | inactive | inactive |
| C[C@H](N)[C@H](O)c1ccc(O)c(O)c1 | inactive | inactive |
| O=NN1CCCCC1 | inactive | inactive |
| Cc1nnc2n1-c1sc(CCc3ccc(CC(C)C)cc3)cc1C(c1ccccc1Cl)=NC2C (stereo not given) | inactive | inactive |
| C=CCSSCC=C | inactive | inactive |
| CC(O)C#N (stereo not given) | inactive | inactive |
| CN(C)c1ccc(N=Nc2ccccc2)cc1 | inactive | inactive |
| Oc1ccc(C(c2ccc(O)cc2)(C(F)(F)F)C(F)(F)F)cc1 | inactive | inactive |
| C=CC(=C)C | inactive | inactive |
| CCOP(=S)(OCC)Oc1ccc([N+](=O)[O-])cc1 | inactive | inactive |
| Cn1cc(-c2ccccc2)c(=O)c(-c2cccc(C(F)(F)F)c2)c1 | inactive | inactive |
| CCc1ccc(C2CCNCC2)cc1 | inactive | inactive |
| CCOC(=O)/C=C(C)/C=C/C[C@@H](C)CCCC(C)C | inactive | inactive |
| CCC(=O)c1ccc(Cl)cc1 | inactive | inactive |
| CCCC[N+](=O)[O-] | inactive | inactive |
| Oc1ccc(Cl)cc1Cl | inactive | inactive |
| Clc1ccccc1-c1nnc(-c2ccccc2Cl)nn1 | inactive | inactive |
| CCOS(=O)(=O)OCC | inactive | inactive |
| CC[N+]1(C)CCCC(OC(=O)C(O)(c2ccccc2)c2ccccc2)C1 (stereo not given) | inactive | inactive |

| SMILES | Potency [1] | Potency [2] |
| --- | --- | --- |
| CCCn1cc[n+](C)c1 | inactive | inactive |
| Cc1ccc([N+](=O)[O-])cc1 | inactive | inactive |
| C[C@]12CC[C@H]3[C@@H](CCC4=CC(=O)CC[C@@]43C)[C@@H]1CC[C@@H]2O | inactive | inactive |
| CCOC(=O)NC(=S)Nc1ccccc1NC(=S)NC(=O)OCC | inactive | inactive |
| C[N+](C)(C)Cc1ccccc1 | inactive | inactive |
| C=CCCl | inactive | inactive |
| CCCCN(CCCC)SN(C)C(=O)Oc1cccc2c1OC(C)(C)C2 | inactive | inactive |
| O=C1CC[C@@]2(O)[C@H]3Cc4ccc(O)c5c4[C@@]2(CCN3CC2CC2)[C@H]1O5 | inactive | inactive |
| ClCc1ccccc1CCl | inactive | inactive |
| N#CN | inactive | inactive |
| CCC1(CC)C(=O)NC(=O)NC1=O | inactive | inactive |
| CCCCOC(=O)c1ccccc1C(=O)O | inactive | inactive |
| C[C@@H](N)[C@@H](O)c1ccccc1 | inactive | inactive |
| Clc1ccc(C2(Cn3cncn3)CC(Br)CO2)c(Cl)c1 (stereo not given) | inactive | inactive |
| CN(C)c1ccc(N)cc1 | inactive | inactive |
| COC(=O)[C@@H](N)CCCN/C(N)=N/[N+](=O)[O-] | inactive | inactive |
| CCOP(=S)(OCC)Oc1cc(-c2ccccc2)on1 | inactive | inactive |
| CCC(C)(C)C(=O)OC1=C(c2ccc(Cl)cc2Cl)C(=O)OC12CCCCC2 | inactive | inactive |
| CC(C)(O)c1cnn2c(-c3ccc(F)c(-c4c(F)cccc4C#N)c3)cnc2n1 | inactive | inactive |
| CC(C)N1C(=O)c2ccccc2NS1(=O)=O | inactive | inactive |
| CC(=O)CCC(C)=O | inactive | inactive |
| CCC[N+](CCC)(CCC)CCC | inactive | inactive |
| COC(=O)c1ccccc1CS(=O)(=O)NC(=O)Nc1nc(OC)cc(OC)n1 | inactive | inactive |
| CCN(CC)C(=O)/C(Cl)=C(\C)OP(=O)(OC)OC | inactive | inactive |

| SMILES | Potency [1] | Potency [2] |
| --- | --- | --- |
| COP(=S)(OC)Oc1nc(Cl)c(Cl)cc1Cl | inactive | inactive |
| O=C1NC(=O)C(=O)C(=O)N1 | inactive | inactive |
| CCCCCCBr | inactive | inactive |
| ClCCN1CCOCC1 | inactive | inactive |
| O=C(NC(=O)c1c(F)cccc1F)Nc1cc(Cl)c(Oc2ncc(C(F)(F)F)cc2Cl)c(Cl)c1 | inactive | inactive |
| COc1cc(OC)nc(Oc2cccc(Oc3nc(OC)cc(OC)n3)c2C(=O)O)n1 | inactive | inactive |
| CN(C)P(=O)(N(C)C)N(C)C | inactive | inactive |
| COC(=O)/C=C(\C)OP(=O)(OC)OC | inactive | inactive |
| O=C(O)Cc1ccccc1 | inactive | inactive |
| CCCN1CCC[C@@H]2Cc3nc(N)ncc3C[C@H]21 | inactive | inactive |
| Nc1cccc2ccccc12 | inactive | inactive |
| C=CC(=O)NC(C)(C)CC(C)=O | inactive | inactive |
| O=[N+]([O-])c1c(Cl)c(Cl)c(Cl)c(Cl)c1Cl | inactive | inactive |
| CCSC(=O)N(CC)C1CCCCC1 | inactive | inactive |
| CN(C)CCc1ccc(O)cc1 | inactive | inactive |
| Cc1cc(=O)[nH]o1 | inactive | inactive |
| O=C(O)CCCCCCNC1c2ccccc2CCc2ccccc21 | inactive | inactive |
| CCCOC(=O)c1cncn1C(C)c1ccccc1 (stereo not given) | inactive | inactive |
| CCN(CC)CCOC(=O)C(O)(c1ccccc1)c1ccccc1 | inactive | inactive |
| NC(=S)c1c(Cl)cccc1Cl | inactive | inactive |
| O=C1C(=O)c2cccc3cccc1c23 | inactive | inactive |
| O=C([O-])c1ccccn1.O=C([O-])c1ccccn1.O=C([O-])c1ccccn1.[Cr+3] | inactive | inactive |
| O=C(Oc1ccc(Br)cc1)N1CCN2CCC1CC2 | inactive | inactive |
| CC[N+]1(CCOC(=O)C(O)(c2ccccc2)c2ccccc2)CCCCC1 | inactive | inactive |

| SMILES | Potency [1] | Potency [2] |
| --- | --- | --- |
| CC(C)NC(=O)N1CC(=O)N(c2cc(Cl)cc(Cl)c2)C1=O | inactive | inactive |
| CCOC(=O)COc1cc(-c2nn(C)c(OC(F)F)c2Cl)c(F)cc1Cl | inactive | inactive |
| CCCC[n+]1ccccc1C | inactive | inactive |
| CCOP(=S)(OCC)SCS(=O)(=O)CC | inactive | inactive |
| CCCN(CCOc1c(Cl)cc(Cl)cc1Cl)C(=O)n1ccnc1 | inactive | inactive |
| CN(C)c1ccc(C(=O)c2ccc(N(C)C)cc2)cc1 | inactive | inactive |
| ClCC(Cl)CCl | inactive | inactive |
| N#CS | inactive | inactive |
| Oc1ccccc1Br | inactive | inactive |
| Cl/C=C\Cl | inactive | inactive |
| N[C@@H]1C[C@H]1c1ccccc1 | inactive | inactive |
| CCOC(=O)CCl | inactive | inactive |
| CC(Cc1ccc2c(c1)OCO2)NO (stereo not given) | inactive | inactive |
| [N-]=[N+]=CC(=O)OC[C@H](N)C(=O)O | inactive | inactive |
| CCOC(=O)Nc1cccc(OC(=O)Nc2ccccc2)c1 | inactive | inactive |
| CC(C)N(C(=O)CCl)c1ccccc1 | inactive | inactive |
| COP(=S)(OC)Oc1ccc([N+](=O)[O-])cc1 | inactive | inactive |
| CC(=O)[O][Hg][c]1ccccc1 | 12.1 µM (active) and 12.2 µM (active) and 16.8 µM (active) | 10.8 µM (active) and 13.7 µM (active) |
| C[C@]12CCC(=O)C=C1CC[C@@H]1[C@@H]2CC[C@]2(C)C(=O)CC[C@@H]12 | inactive | inactive |
| BrC(Br)C(Br)(Br)Br | inactive | inactive |
| N#CSCc1ccccc1 | inactive | inactive |
| CC(Cc1ccc(OCC(=O)O)cc1)NCC(O)c1csc(C(F)(F)F)n1 (stereo not given) | inactive | inactive |
| CCCCC(CC)COC(=O)c1ccc(C(=O)OCC(CC)CCCC)c(C(=O)OCC(CC)CCCC)c1 (stereo not given) | inactive | inactive |
| C1CC2OC2CC1C1CO1 (stereo not given) | inactive | inactive |
